BAZ2B block: blocks human BAZ2B; Potency, µM (top dose mostly 114 µM), for the others: top-dose activity change, negative = inhibition, usual class: inhibitors; 360,000 tested, 4.4% active; Q9UIF8; AID 504333; AlphaScreen BAZ2B-H3K14Ac peptide displacement; further: on the % scale 0 is the no-effect control and ±100 the full control effect; nearly all actives have a fitted effect of over 60% in size
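AlphaScreen luminescence quantifies BAZ2B engagement of H3K14Ac peptide; the protein and biotinylated peptide are both at 50 nM final, buffer PBS pH 7.4 with 0.01% Tween-20, all steps at room temperature.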
JMJD2A Tudor inh: inhibitors of human JMJD2A Tudor domain; AID 504339; Potency, µM (top dose mostly 114 µM), for inactives: at the top dose activity change, negative = inhibition, actives largely listed as inhibitors; AlphaScreen JMJD2A-Tudor / H3K4me3 peptide binding; O75164; 390,000 tested, 4.4% active; further: on the % scale 0 is the no-effect control and ±100 the full control effect; nearly all actives have a fitted effect of over 50% in size
PLK1 PBD block: inhibitors of human PLK1 polo-box domain binding | 360,000 tested, 2.8% active | Potency, µM, without a hit: max response, negative = inhibition, actives largely listed as inhibitors | AID 720504 | P53350 | Plk1 PBD binding of FITC phosphopeptide, fluorescence polarization; further: series mostly up to about 57 µM; on the % scale 0 is the no-effect control and ±100 the full control effect; nearly all actives have a fitted effect of over 65% in size
VDR inh: inhibitors of human vitamin D receptor; P11473; VDR-SRC2-3 peptide fluorescence polarization, 2 h; Potency, µM, for inactives: max response, negative = inhibition, hits mostly inhibitors; 400,000 tested, 0.93% active; further: on the % scale 0 is the no-effect control and ±100 the full control effect
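Fluorescence polarization assay measuring small-molecule disruption of VDR binding to the coregulator peptide SRC2-3. Compounds were pin-transferred (23 nl) into the reagent mix and incubated 2 h at room temperature before reading.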
HP1b chromo inh: inhibitors of HP1-beta chromodomain binding to methylated histone tails; P83916; Potency, µM (titrated, usually from 114 µM), for the others: top-dose activity change, negative = inhibition, hits mostly inhibitors; AlphaScreen HP1-beta / biotin-H3K9me3 peptide binding; 390,000 tested, 0.56% active; AID 540317; further: nearly all actives have a fitted effect of over 70% in size
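HP1-beta protein (50 nM final) preincubated 30 min at room temperature with biotinylated H3(1-18)K9me3 peptide (50 nM) in PBS pH 7.4, 0.01% Tween-20, then compound added for 30 min. AlphaScreen streptavidin donor/nickel chelate acceptor beads (10 ug/mL final), 30 min dark, luminescence read.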
L3MBTL1 block: L3MBTL1 (human) inhibition; 230,000 tested, 0.66% active; AlphaScreen L3MBTL1–H3K9me1 peptide binding; Q9Y468; Potency, µM (series often up to 57.1 µM), for inactives: at the top dose activity, negative = inhibition, actives largely listed as inhibitors; further: on the % scale 0 is the no-effect control and ±100 the full control effect; nearly all actives have a fitted effect of over 60% in size
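First, the protein-peptide complex forms for 30 min at room temperature (L3MBTL1 50 nM, biotinylated H3K9me1 peptide 75 nM). Next, compounds are pin-transferred and incubated 30 min. Finally, AlphaScreen beads are added and read after 30 min.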
The depositor's hits bear a star; ? = inconclusive; / = no result shown; ! = not active in a repeat; [ ] = another dose, or the depositor's remark. Sampled rows, rich in hits. Any-hit rate of the full collection: about 6.9%. The call rests on the fitted dose curve; in most records, active means well fitted curve in the direction sought with a large enough effect; inconclusive means small, poorly fitted or top-dose-only effect, or another doubt; inactive means no such curve, though single readings can be large; an effect the other way counts as inactive or inconclusive. Potency means the concentration at half of the fitted maximal effect.

SMILES	BAZ2B block	JMJD2A Tudor inh	PLK1 PBD block	VDR inh	HP1b chromo inh	L3MBTL1 block
Cc1cccc(C(=O)NCC(=O)OCc2cc(=O)n3nc(C4CCCCC4)sc3n2)c1	-2%	-23%	/	-3%	-17%	/
Cc1ccc(CN2CCC(CNC(=O)Nc3c(C)cccc3C)C2)cc1 (stereo unspecified)	-6%	-11%	/	-5%	26%	/
O=c1oc2cc(O)ccc2s1	-5%	-12%	-19%	28µM*!	42%	0%
Cc1ccc(C)c(NC(=S)N/N=C2/CCCCc3ccccc32)c1	?	-36%	-24%	-21%	?	-23%
Cc1ccn2c(Nc3ccccc3C)c(-c3ccc(N4CCOCC4)cc3)nc2c1	?	45µM*	/	-11%	-8%	/
CS(=O)(=O)N1CCC(C(=O)NCC2CCCO2)CC1 (stereo unspecified)	4%	-5%	-7%	-7%	5%	3%
c1ccc(-c2cccc(-c3ccccn3)n2)nc1	18µM*	20µM*	0%	-2%	31%	?
Cc1ccc([N+](=O)[O-])cc1N=Nc1c(C)[nH]n(C(N)=S)c1=O	-2%	-5%	-21%	-19%	43%	/
O=S(=O)(Nc1ccc(N2CCOCC2)cc1)c1cc(Cl)ccc1Cl	-31%	?	-2%	2%	-6%	/
c1ccc2c(N3CCNCC3)nc(-c3ccc4c(c3)OCO4)nc2c1	/	/	/	0%	/	/
Cc1nc2c3ccccc3nc(NNC(=O)CCC(=O)N3CCN(c4cc(Cl)ccc4C)CC3)n2n1	-12%	-15%	/	10%	40%	/
CC[C@]12c3[nH]c4cc(-c5ccco5)ccc4c3CCN1C(=O)[C@@H](CC(=O)NCc1ccco1)C[C@@H]2C(=O)N1CCN(C(=O)c2ccco2)CC1	/	?	-2%	-20%	-25%	35µM*
CC(C)(C)C1CCC(=NNC(=O)C(=O)NC2CCCCC2)CC1 (stereo unspecified)	-34%	79µM*	-6%	-11%	15%	-7%
O=C(Nc1ccc2c(c1)OCO2)c1cc2ncc(Br)cn2n1	50µM*	?	12µM*	-7%	?	/
[O-]c1c[n+](-c2ccc(-[n+]3cc([O-])on3)cc2)no1	50µM*	?	-9%	?	?	?
CCOCCN1CCN(C(=O)CN2CCCC2=O)CC1	89µM*	?	-10%	-9%	8%	5%
CCOC(=O)c1[nH]c(=S)n(-c2ccccc2)c1C(=O)OCC	/	/	-5%	/	/	/
NC(=O)CSc1ncc2c(n1)-c1ccccc1N(Cc1cccc(F)c1)S2(=O)=O	-38%	-5%	/	2%	3%	/
NC(=O)C1(N2CCCCC2)CCN(C(=O)c2ccc(-n3cnnn3)cc2)CC1	-11%	-21%[11.4 µM]	27µM*	-12%	-9%	10%
O=C(NCCCn1ccnc1)/C(=C\c1ccco1)NC(=O)c1ccco1	89µM*	-6%	-10%	8%	36%	/
CCCN1CCN(CCCNC(=O)c2ccc3c(c2)sc2nc(-c4ccc(OC)cc4)cn23)CC1	3%	-2%	/	3%	43%	/
CCCCC(=Nc1ccc(N)cc1)C1=C(O)C(C(=O)OC)C(C)(C)CC1=O (stereo unspecified)	56µM*	?	-7%	?	-15%	/
Cc1ccc([C@H]2C(C(=O)O)=CC[C@@H](c3ccc(Cl)cc3)N2S(=O)(=O)c2ccccc2C)cc1	/	-20%	?	-26%	7%	1%
O=S(=O)(c1ccc(F)cc1)N1CCC(n2cnc3ccccc32)CC1	-15%	4%	-6%	?	29%	/
C/C(=N\NC(=O)c1cc(O)cc(O)c1)c1ccc(NC(=O)Cc2ccccc2)cc1	8.9µM*	14µM*	?	2%	32µM*	/
SMILES	BAZ2B block	JMJD2A Tudor inh	PLK1 PBD block	VDR inh	HP1b chromo inh	L3MBTL1 block
Cc1cc(C(=O)OCC(N)=O)c(C)n1-c1ccccc1	-18%	?	24µM*	79µM*	?	/
COc1ccc(CN2CCSCC2)cc1C	79µM*	8.9µM*	-7%	-2%	?	/
Cc1cc(NS(=O)(=O)c2ccc(Nc3nc(-c4ccc(C)c(C)c4)cs3)cc2)no1	?	56µM*	-2%	-6%	-37%	-12%
COc1cc(C)c(CN2CCSCC2)cc1C	?	32µM*	-10%	-10%	-3%	-7%[2.29 µM]
Cc1ccc(OCCn2ccnc2)c(C)c1	-37%	-25%	1%	15%	33%	/
CCN1CCN(c2ncnc3c2c(-c2ccccc2)cn3-c2ccc(F)cc2)CC1	?	40µM*	-5%	13%	27%	/
CCN=C1NN=C(c2cc(C)n(CCc3ccccc3)c2C)CS1	-38%	56µM*	-21%	-10%	?	/
CCn1c(SCC(=O)c2ccc(OC)cc2)nnc1C1CC1	0%	100µM*	-16%	-13%	-3%	1%
O=C(CSc1nnc2scc(-c3ccc(Cl)cc3)n12)Nc1cccc(C(F)(F)F)c1	2%	0%	/	-13%	56%	/
Cc1ccccc1Nc1cc(C(=O)NC2CCC(C)CC2)c2ccccc2n1 (stereo unspecified)	/	-11%	/	-18%	39%	/
Cc1nc2ccccc2n1Cc1ccccc1	0%	-15%	-5%	15%	25%	1%
Cc1cc(O)c(C(C)C)cc1N=Cc1ccc([N+](=O)[O-])cc1	/	45µM*	-23%	50µM*	50µM*	/
Cc1ccc(N=C2NC(=O)CS2)c(C)c1	-2%	5%	-2%	1%	25%	-7%
COC(=O)C1=C(C)N(C)C(=O)NC1c1c(OC)ccc2ccccc12 (stereo unspecified)	1%	-6%	-2%	-2%	19%	/
CCC(C(=O)NCCc1ccc(OC)cc1OC)n1nc(C)n2c(cc3occc32)c1=O (stereo unspecified)	-13%	-18%	-21%	23%	14%	/
O=C(N/N=C/c1ccccc1O)c1cccc(C(F)(F)F)c1	?	?	2%	-5%	34%	-10%
Cc1cc(C(=O)N/N=C/c2cccc([N+](=O)[O-])c2O)n[nH]1	32µM*	50µM*	-8%	-2%	31%	?
COc1ccc([C@H]2CC(=O)C=C(c3cccc(Br)c3)C2)cc1	0%	5%	-3%	10%	55%	11%
COc1cc(/C=N/Nc2ccc(Cl)c(C(=O)O)c2)ccc1OC(=O)c1ccco1	?	-14%	-19%	8%	8%	-17%
COc1ccc(C(=O)Nc2ccccc2C(=O)NC(Cc2c[nH]c3ccccc23)C(=O)O)cc1 (stereo unspecified)	79µM*	-14%[11.4 µM]	24µM*	-9%	-19%	-12%
O=C(O)C1Cc2ccccc2CN1S(=O)(=O)c1ccccc1 (stereo unspecified)	?	-1%	-2%	4%	16%	/
Brc1ccc2nc(-c3cccs3)c(NCC3CCCO3)n2c1 (stereo unspecified)	50µM*	-24%	3%	-13%	18%	-25%
CC(=NNC(=S)N1CCN(c2ccccn2)CC1)c1nccs1	/	13µM*	-7%	10%	?	/
O=C(c1ccc2c(=O)n3c(nc2c1)CCCCC3)N1CCN(c2ccc(F)cc2)CC1	-16%	-17%	-11%	15%	-11%	1%

Source: PubChem (National Center for Advancing Translational Sciences (NCATS))
